Screening data as filed in PubChem.
Compounds with a hit are over-represented: about 21% of the library has one in this group of screens.
Pf growth 96h: P. falciparum growth inhibition at 96 hour, primary screen for plastid delayed-death inhibitors; P. falciparum luciferase reporter growth, 96 h; Potency, µM (doses to about 28.7 µM), inactives show at the top dose activity change, negative = inhibition, hits mostly inhibitors; 320,000 tested, 6.9% active; AID 504834; further: potency means the concentration at half of the fitted maximal effect; on the % scale 0 is the no-effect control and ±100 the full control effect
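Erythrocytes infected with luciferase-expressing P. falciparum were dispensed at 2% hematocrit and 0.05% parasitemia (final), then incubated with compounds 96 hours at 37 C in 5% CO2. Luminescence after detection reagent addition reported growth.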
HCV inh: HCV inhibition; Huh7.5.1 HCVcc-Cre infection, luciferase reporter, 44 h; Potency, µM (top dose mostly 41.8 µM), inactives show at the top dose activity change, negative = inhibition, most hits filed as inhibitors; 340,000 tested, 3.4% active; AID 651820; further: potency means the concentration at half of the fitted maximal effect; on the % scale 0 is the no-effect control and ±100 the full control effect
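Reporter virus HCVcc-Cre (~0.5 moi) infects cells exposed to compound; seeding density 1,000 cells/well with 4 h settling beforehand. Luminescence, 15 sec read, taken 44 h post-infection following a 15 min RT substrate incubation.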
HCMV antiviral: human cytomegalovirus inhibition. AID 1259415. 410,000 tested, 4.5% active. activity change, negative = inhibition, % at 57.5 µM. HFF cells, HCMV-luciferase reporter, 72 h; hits give low values; in the data active means activity change below about -60%; inconclusive means no clear call, values can overlap the other calls; inactive means above about -39%; further: on the % scale 0 is the no-effect control and ±100 the full control effect
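Human foreskin fibroblasts infected with luciferase-reporter HCMV at MOI 1 PFU/cell, compounds at two doses. Luciferase measured 72 h post infection; normalized to buffer-only basal and Salinomycin (10uM) controls.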
Shiga inhibitor: Shiga toxin inhibition. AID 2315. 290,000 tested, 9.2% active. inhibition, % at 38.7 µM. Vero cells, Shiga toxin protein synthesis inhibition reporter; in the data active means inhibition mostly above about 28%, no sharp cut-off; inactive means mostly below about 43%; further: 0% is about no effect
Pf growth 48h: inhibits P. falciparum growth in the first generation, 48 h; 310,000 tested, 5.9% active; Potency, µM (doses to about 28.7 µM), for inactives: at the top dose activity change, negative = inhibition, hits mostly inhibitors; P. falciparum luciferase growth in erythrocytes, 48 h; further: potency means the concentration at half of the fitted maximal effect; on the % scale 0 is the no-effect control and ±100 the full control effect
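Erythrocytes infected with P. falciparum carrying an integrated firefly luciferase reporter (2% hematocrit, 0.1% parasitemia final) were exposed to compounds in RPMI 1640 with 0.5% Albumax at 37 C, 5% CO2. Growth inhibition was scored as reduced luminescence.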
Cycloheximide cs: counter-screen for Shiga toxin inhibitors: cycloheximide protein synthesis inhibition | AID 2314 | 300,000 tested, 12% active | max response, % | cell reporter, cycloheximide protein synthesis inhibition counterscreen; in the data active means max response mostly above about 13%, no sharp cut-off; inactive means mostly below about 14%; further: read at 38.3 µM for the half of the compounds with a filed dose; 0% is about no effect
* marks the source's active call; other numbers are inactive results; ? = inconclusive; / = no result given; ! = not active in a repeat; [ ] = another dose, or the depositor's remark. Unless noted, the call rests on the fitted dose curve; in most records, active means well fitted inhibition curve with a large enough effect; inconclusive means small, poorly fitted or top-dose-only effect, or another doubt; inactive means no such curve, though single readings can be large or run the other way.

SMILES	Pf growth 96h	HCV inh	HCMV antiviral	Shiga inhibitor	Pf growth 48h	Cycloheximide cs
COc1cc(Br)c(CCNC(=O)c2ccco2)cc1OC	?	-9%	-17	-5	5.2µM*	-3
c1ccc(-c2ccc(OCCOCCn3cncn3)cc2)cc1	13%	-8%	-9	57*	80%	35*
CCC(C)NC(=O)c1ccc2c(SCC(=O)O)c3c(nc2c1)CCCC3 (stereo unspecified)	?	15%	48	16	-5%	-5
COc1cc(C(=O)NC2Cc3ccccc3C2)ccc1OC1CCN(C(C)=O)CC1	?	-26%	33	-3	?	8
COCCN1CCN(C(=O)c2cc(COc3cncc(Cl)c3)on2)CC1	-13%	-24%	-8	-7	10%	-2
O=C(COc1ccc(Cl)cc1Cl)NNC(=S)NC(=O)c1ccco1	16%	-12%	60	10	-6%	1
COc1ccc2c(c1OC)C(=O)OC2Nc1nc(-c2ccc([N+](=O)[O-])cc2)cs1 (stereo unspecified)	65%	-9%	19	56*	53%	16*
CCNC(=S)SCCOc1ccc(C)cc1	-10%	13%	-5	-3	-1%	6
Cc1ccc2nc(C3CCCCC3)c(CC(C)(C)C)n2c1	/	/	-13	/	/	/
COc1ccccc1CNc1nc(-c2ccco2)nn1C(=O)c1cc(OC)c(OC)c(OC)c1	/	/	15	/	/	/
Cc1ccccc1NS(=O)(=O)c1ccc(C(=O)N2CCN(c3ccccn3)CC2)cc1	-4%	?	-31	11	-30%	1
CCN(Cc1ccccc1)C(=O)/C=C/c1ccccc1[N+](=O)[O-]	6%	-28%	43	14	-12%	-3
Cn1ccc(NC(=O)Nc2cccc([N+](=O)[O-])c2)n1	-2%[5.75 µM]	-4%	65	39*	?	23*
CSc1ncccc1C(=O)OCC(=O)NC1CC1	16%	?	-11	/	7%	/
Cc1ccc(CSc2nnc(C)c(=O)n2N)cc1	103%	-4%	5	5	49%	12*
Cc1cccc(Oc2nc3c(c(=O)n(C)c(=O)n3C)n2Cc2ccccc2)c1C	/	/	4	/	/	/
Cc1ccc(C(=O)Nc2nc(-c3ccccn3)cs2)o1	2.3µM*	?	35	48*	4.1µM*	23*
CCN(CC)c1nc(NNC(=O)c2ccccc2)nc(N(CC)CC)n1	/	-20%	-70*	/	/	/
C=C/C(C)=C/C[C@H]1C(=C)CCC2[C@](C)(C(=O)O)CCC[C@@]21C (stereo partly specified)	4%	26%	/	/	?	/
Cc1scc(C(=O)NNC(=S)NC(C)c2ccccc2)c1C (stereo unspecified)	1%	-14%	-78*	18	7%	0
CCn1c(=O)c([N+](=O)[O-])c(NCc2ccco2)c2ccccc21	-12%	-14%	9	-1	-1%	6
COc1cccc(-c2cc(C(F)(F)F)n3nc(C(=O)N4CCCCC4c4cccnc4)cc3n2)c1 (stereo unspecified)	?	5.6µM*	-68*	51*	3.7µM*	19*
O=S(=O)(c1ccccc1)N1CCC(c2noc3ccccc23)CC1	/	/	-13	/	/	/
CC(C)(C)c1cccc(Cn2nnc3ccccc32)c1O	?	?	?	/	9.3µM*	/
Cc1ccc(NC(=O)c2ccccc2[N+](=O)[O-])cc1[N+](=O)[O-]	/	/	28	/	/	/
SMILES	Pf growth 96h	HCV inh	HCMV antiviral	Shiga inhibitor	Pf growth 48h	Cycloheximide cs
Cc1cc(NC(=O)C2CCN(S(=O)(=O)c3c(C)noc3C)CC2)ccc1Br	?	-9%	-61*!	-14	-17%	0
C/C(CC(=O)Nc1ccc(N(C)C)cc1)=N\NC(=O)c1ccccn1	235%	-12%	103	98*	72%	33*
OCCCCNCc1ccc(OCc2ccc(Cl)cc2)cc1	15µM*	?	-27	29	?	-2
Cc1cccc(C)c1OCC(O)CN1CCN(c2ccccc2)CC1 (stereo unspecified)	20%	-2%	15	23	-1%	-6
CC1CN=C(N(C(=O)Nc2ccccc2)c2ccc(S(=O)(=O)N3CCOCC3)cc2)S1 (stereo unspecified)	47%	?	-25	21	47%	18*
Cc1cccc(-c2noc(-c3ccccc3OCC(=O)Nc3ccccc3[N+](=O)[O-])n2)c1	/	/	6	/	/	/
c1ccc(CNc2nc3ccccc3n3cnnc23)nc1	-6%	-1%	41	10	/	18
O=P(c1ccccc1)(c1ccccc1)C(c1ccccn1)P(=O)(c1ccccc1)c1ccccc1	9.3µM*	9%	37	8	?	1
c1ccc(-c2cc(-c3nc(-c4cccnc4)no3)c3ccccc3n2)cc1	?	/	/	-6	19%	0
COCCNC(=O)c1cccc(NC(=O)C2=C(C)OCCS2)c1	?	9%	-40	20	20%	3
Cn1nnnc1SCC(=O)c1cccs1	31%	-1%	-35	-4	4%	18
Cc1ccc(Cl)cc1N(C)C(=O)c1cc2c(Cl)nc3ccccc3c2s1	/	/	13	/	/	/
CCc1ccccc1Nc1cc(C(=O)NCCc2ccccc2)c2ccccc2n1	/	/	7	/	/	/
